Compound activity (PubChem)
This is a sample that favours compounds with a hit; in the whole collection about 4.1% have one here.
DAX1 inh-1 – inhibits human nuclear receptor DAX1. P51843. HEK293 Gal4-DAX1 luciferase reporter, luminescence. inhibition, % at 6.75 µM. hit rate 0.99% among 340,000;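 active = inhibition above the mean over all tested compounds plus 3 SD, cut at about 4.2% in these data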;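 note: inhibition shows as a rise in luminescence from relieved DAX1 repression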
Target sequence (P51843 207-470 limits assumed): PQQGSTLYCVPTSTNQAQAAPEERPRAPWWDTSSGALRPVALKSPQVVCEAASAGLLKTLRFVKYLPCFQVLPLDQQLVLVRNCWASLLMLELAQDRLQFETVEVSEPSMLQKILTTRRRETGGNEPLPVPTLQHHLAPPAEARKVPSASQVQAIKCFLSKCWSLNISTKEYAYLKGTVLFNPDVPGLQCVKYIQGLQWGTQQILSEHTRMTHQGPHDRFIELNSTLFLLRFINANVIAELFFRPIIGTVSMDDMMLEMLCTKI
hgDAF-12 ag – activates the H. glycines DAF-12 receptor ligand-binding domain | AID 687014 | HEK293 GAL4-hgDAF12 UAS-luciferase reporter, agonist luminescence; normalized to butyrate control | hit rate 1.8% among 370,000 | activation, % at 6.8 µM;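 active = activation above a cutoff set at the mean of all screened compounds plus 3 SD, cut at about 10% in these data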
ssDAF12 agonist – activates DAF-12 receptor from parasite S. stercoralis | HEK293 ssDAF-12/GRIP1 lit1-tk-luc reporter, luminescence; % of 3 µM dafachronic acid response | activation, % at 6.8 µM | hit rate 1% among 370,000 | AID 652126;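 active = activation above the mean over all tested compounds plus 3 SD, cut at about 0.9% in these data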
DAX1 inh-2 – DAX1 (NR0B1) inhibition, primary screen | HEK293T StAR-luciferase reporter, SF-1/DAX-1 repression relief | inhibition, % at 6.8 µM | hit rate 1.1% among 370,000 | AID 652010;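 active = inhibition above the mean over all tested compounds plus 3 SD, cut at about 3.6% in these data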;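 note: higher inhibition means more luminescence from relief of DAX-1 repression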
hcDAF12 agonist – H. contortus DAF-12 activation, primary screen. HEK293 hcDAF-12 lit1-tk-luc reporter, luminescence; 0% DMSO, 100% Δ7-dafachronic acid. hit rate 1.4% among 370,000. AID 652067. activation, % at 6.8 µM;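 active = activation above the mean of all tested compounds plus 3 SD, cut at about 5.5% in these data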
Numbers stand for hits; i = inactive; nt = not tested or not shown; ! = not confirmed by another sample.

SMILES | DAX1 inh-1 | hgDAF-12 ag | ssDAF12 agonist | DAX1 inh-2 | hcDAF12 agonist
COc1cc(C=Nn2c(-c3ccc(F)cc3)n[nH]c2=S)ccc1OCc1ccccc1 | nt | i | i | i | i
CC(C)CNC(=O)c1ccccc1C(=O)NC1(C(=O)NCC(C)C)CCCC1 | i | i | i | i | i
C(=C/c1nccc2c1[nH]c1ccccc12)/c1ccc2c(c1)OCO2 | i | 13 | i | i | i
C=CCSc1n[nH]c(-c2ccc(OC)cc2)n1 | i | 12 | i | i | i
Cc1ccccc1-n1c(Cn2c(=O)sc3ccccc32)nnc1SCC(N)=O | 4.6 | i | i | i | i
CC(=O)Nc1ccc(C(=O)Nc2ccc(S(=O)(=O)NCC3CCCO3)cc2)cc1 (stereo not drawn) | i | i | i | i | i
CCN1CCn2c3c(c4cccc(C)c42)CCCC31 (stereo not drawn) | i | i | i | i | i
O=C(Nc1cccc(C(F)(F)F)c1)c1cccc(NS(=O)(=O)c2ccc(O)c(C(=O)O)c2)c1 | i | i | i | i | i
COc1ccc(Cn2nnc(C(=O)Nc3ccc(F)cc3)c2N)cc1 | i | i | i | i | i
COc1ccc(N)c2c1C(=O)c1ccccc1C2=O | i | i | i | i | i
CC(=O)Nc1nnc(-c2ccc3c(c2)CCCC3)o1 | i | 11 | i | 3.8 | i
CCN(CC(=O)Nc1ccccc1SC)Cc1nc2ccccc2c(=O)[nH]1 | 5.0 | i | i | i | i
Cn1c(-c2ccc(F)c(F)c2)cc2onc(-c3ccccc3)c2c1=O | i | 12 | i | i | i
O=C(NCCN1C(=O)C2C3C=CC(C3)C2C1=O)Nc1ccccc1 (stereo not drawn) | i | i | i | i | i
O=C(C[n+]1cc(-c2ccc(F)cc2)n2c1CCC2)Nc1nc(-c2ccccc2)cs1 | i | i | i | i | i
CCC(C)NC(=O)CNC(=S)N(Cc1ccccc1F)C1CCCCC1 (stereo not drawn) | i | i | i | i | i
CC(C)N(Cc1ccccc1)C(=O)CN1c2cccc3cccc(c23)S1(=O)=O | i | i | i | i | i
Cc1ccc(-n2c(COc3cccc(C)c3)n[nH]c2=S)cc1 | 4.8 | i | i | i | i
Cc1ccc(N(CC(=O)NCCc2ccccc2)C(=O)CCC(=O)Nc2cc(C)ccn2)cc1 | 5.4 | i | i | i | i
O=C(Nc1ccc2ccccc2c1)c1cccc([N+](=O)[O-])c1 | i | 11.6 | i | i | i
S=c1[nH]nc(-c2cc(-c3ccco3)[nH]n2)n1-c1ccccc1Cl | i | i | i | i | i
Cc1ccnc(NC(=O)c2ccc3c(c2)C(=O)N(CC(C)C)C3=O)c1 | i | i | i | 3.7 | i
CN1[C@H](Cc2ccccc2)COc2cc(N3CCSCC3)ccc2S1(=O)=O | nt | i | i | i | i
O=C1/C(=C/c2ccc(O)c(O)c2)Oc2cc(O)ccc21 | i | i | i | i | i
COC(=O)c1ccc2nc(-c3ccc(C)cc3)c(CC3CCCCC3)n2c1 | nt | i | 1.8 | 3.9 | i
SMILES | DAX1 inh-1 | hgDAF-12 ag | ssDAF12 agonist | DAX1 inh-2 | hcDAF12 agonist
O=C(NCCc1ccccc1)c1ccc(NS(=O)(=O)c2ccc3[nH]c(=O)[nH]c3c2)cc1 | i | i | i | 3.8 | i
CCOc1ccc(N(CC(=O)Nc2c(C)n(C)n(-c3ccccc3)c2=O)S(=O)(=O)c2cccc3cccnc23)cc1 | nt | i | i | i | i
CS(=O)(=O)N1N=C(c2cccs2)CC1c1ccccc1 (stereo not drawn) | i | i | i | i | i
CN1C2=N[C@@H](c3ccccc3)CC(=O)N2/C(=C\c2ccccc2)[C@H]1c1ccccc1 | nt | i | i | nt | i
Nc1ccc(C(=O)O)c(O)c1 | i | 11! | i | i | i
COCCCn1c(=O)/c(=C\c2cccc(OC)c2OC)s/c1=C(/C#N)C(=O)Nc1ccc(C(=O)O)cc1 | 4.3 | i | i | i | i
O=C(O)c1ccc(-n2nc(-c3ccccc3O)nc2-c2ccccc2O)cc1 | nt | i | i | i | i
CCOc1cc(OCC)cc(C(=O)N2CCC[C@H]2C(=O)N2CCC[C@H]2C(=O)NCc2ccc(F)cc2F)c1 | nt | i | i | i | i
O=C(O)CCC1OC(=O)C(O)=C1c1ccccc1 (stereo not drawn) | i | i | i | i | i
OCC1CCCN(C(=S)Nc2ccc(Nc3ccccc3)cc2)C1 (stereo not drawn) | 5.7 | 16.1 | i | i | i
CS(=O)(=O)NN1C(=O)c2ccccc2NC1c1c[nH]c2ccccc12 (stereo not drawn) | i | i | i | i | 6.2
NC(=O)N/N=C/c1sc(=O)n(-c2ccccc2)c1Cl | i | i | i | i | i
COc1cc2c(cc1NC(=O)CSc1ccccn1)oc1ccccc12 | i | i | i | i | 6.5
CCOC(=S)SCc1cn2cccc(C)c2n1 | 5.0 | i | i | i | i
Cc1ccc(-n2nc3c(c2NC(=O)c2ccccc2)CS(=O)(=O)C3)cc1C | i | i | i | i | i
Fc1ccc(N2C(=S)SC(=Nc3ccccc3)C2=Nc2ccccc2)cc1 | i | i | i | i | i
Cc1cc(C)cc(NC(=O)C2CCCN(c3ncccn3)C2)c1 (stereo not drawn) | i | i | i | i | i
CCCCCN(C(=O)CCC(=O)OCCOc1ccccc1Cl)c1c(N)n(CCCC)c(=O)[nH]c1=O | i | i | i | i | i
Cc1ccccc1/C=C/c1nc2ccccc2c(=O)[nH]1 | i | 11 | i | i | i
CC1=Nc2cc([N+](=O)[O-])ccc2NC(C)(C)C1 | 4.8 | 11.9 | i | i | i
c1ccc(NN(Cc2ccccn2)c2ccccc2)cc1 | i | i | i | i | i
O=c1[nH]cc(C(F)(F)F)cc1NS(=O)(=O)c1ccccc1[N+](=O)[O-] | i | i | i | i | i
Cc1ccc2c(c1)C(N1CCCC1=O)CC(c1ccco1)N2 (stereo not drawn) | i | 11 | i | i | 5.7
CCOc1cc(C(=O)Nc2cccc(C(C)=O)c2)ccc1OCC(=O)N1CCCCC1 | i | i | i | i | i
CCCC(=O)Nc1ccc(C(=O)Nc2ccc([N+](=O)[O-])cc2OC)cc1 | i | i | i | i | i
SMILES | DAX1 inh-1 | hgDAF-12 ag | ssDAF12 agonist | DAX1 inh-2 | hcDAF12 agonist
O=C(NNc1ncnc2ccccc12)c1cccc(Cl)c1 | 5.8 | 11.4 | i | i | i
O=C(N/N=C/c1ccc(OCc2ccccc2)cc1)c1cccs1 | i | i | i | i | i
O=C(O)c1[nH]c2ccccc2c1NS(=O)(=O)c1ccc(F)cc1 | i | i | i | i | i
O=C(CCCCCN1C(=O)C2C3C=CC(C3)C2C1=O)Nc1ccc2ncccc2c1 (stereo not drawn) | nt | i | i | i | i
O=C(NCCc1c[nH]c2ccccc12)OCc1cn(Cc2ccccc2C(F)(F)F)nn1 | nt | i | i | i | i
Cc1ccc(C(=O)NC(=S)Nc2cccc(-c3nc4ccccc4s3)c2)cc1 | i | i | i | i | i
O=C(COC(=O)/C=C/c1ccc2c(c1)OCO2)Nc1ccccc1 | i | i | i | i | i
COc1ccc(C(=O)N2CCCC(Nc3ccc(F)cc3)C2)c(OC)c1 (stereo not drawn) | i | i | i | i | i
Cc1cc(C)nc(S/C=C/C(=O)c2ccccc2F)n1 | 6.2 | i | i | i | i
COc1ccc(C(=O)N/N=C/c2c[nH]c3ccccc23)cc1 | i | i | i | i | i
C/C(=N\NC(=O)c1ccc(C)cc1)c1c(C)[nH]n(-c2ccccc2)c1=O | i | i | i | i | i
COc1ccc(NCC(=O)Nc2cc(S(=O)(=O)N3CCOCC3)ccc2N2CCOCC2)c(OC)c1 | 7.1 | i | i | i | i
